Shown is part of a subset that was picked to be rich in hits.
VACV E9 pol inh: blocks vaccinia virus processive DNA synthesis; in vitro processive DNA synthesis, absorbance read-out; stronger effect = lower value; normalized absorbance, % (no concentration beside the values); actives 0.94% (n = 46,000); AID 493162; in the data active = normalized absorbance mostly below about 85%, no sharp cut-off; inactive = mostly above about 86%
Of the large screens only hits and unclear results are named; the others gave an inactive call.

CCCCn1c(-c2ccccc2)nn(S(=O)(=O)c2ccc(Br)cc2)c1=O	none
CCOC(=O)C(C)Sc1nnc(Cn2c(=O)sc3ccccc32)n1-c1cccc(Cl)c1 (stereo not drawn)	none
CCc1sc2sncc2c1Br	VACV E9 pol inh 81
O=C(Cn1nnc(-c2ccccc2)n1)Nc1ccccc1	none
O=C1Nc2ccccc2/C1=C\C1=Cc2ccccc2OC1	none
CCOC(=O)CC(=O)Nc1ccsc1C(=O)OC	none
O=C(O)c1oc2ccccc2c1COc1ccccc1	VACV E9 pol inh 72
Cc1ccc(-c2noc(CN(C3CCCCC3)S(=O)(=O)c3ccccc3)n2)cc1	VACV E9 pol inh 64
CC(C)Cn1c2ccccc2c2nc3ccccc3nc21	none
Cn1c(C(=O)NCCc2ccc(Cl)cc2)cc2c(=O)n(C)c3ccccc3c21	none
CSc1sc2ccccc2[n+]1C	none
CCOc1cc(/C=C2\SC(=S)NC2=O)cc(Cl)c1OC(=O)c1ccc(OC)cc1	none
CCOC(=O)c1c(NC(=O)CCN2CCOCC2)sc(C)c1-c1ccccc1	none
O=C1/C(=C/c2ccco2)CC/C1=C\c1ccco1	VACV E9 pol inh 24
COc1cc2nc(-n3nc(C)cc3C)n3nc(-c4ccccc4)nc3c2cc1OC	none
CC(C)CNC(=S)N1CCCC1	none
Cc1ccc(C2=C/C(=C/c3ccc(-c4cccc(C(=O)O)c4)o3)C(=O)O2)cc1	none
CN1CCN(c2ncnc3sc(-c4ccccc4)cc23)CC1	VACV E9 pol inh 50
O=C1NC(=S)N(c2ccccc2)C(=O)/C1=C/C=C/c1ccco1	VACV E9 pol inh 53
C=CCn1c(CNc2ccc(C)cc2)nnc1SCC(=O)c1ccccc1	none
O=CN1CCN(CC(O)Cn2c3ccccc3c3ccccc32)CC1 (stereo not drawn)	none
O=C(O)C1Nc2ccccc2C2C=CCC12 (stereo not drawn)	VACV E9 pol inh 9.8
CS(=O)(=O)N1CCN=C1SCc1cccc2ccccc12	VACV E9 pol inh 51
C=Cc1c(C)c2cc3[nH]c(cc4nc(cc5nc(cc1[nH]2)C(C)=C5CCC(=O)O)C(CCC(=O)O)=C4C)c(C)c3C=C	VACV E9 pol inh 22
O=S(=O)(c1ccc(Cl)s1)N1CCN(S(=O)(=O)c2ccc(Cl)s2)CC1	none
CC1=NN(C)C(=O)C1Cc1c(Cl)cccc1Cl (stereo not drawn)	none
CN(C)c1ccc(/C=C2/S/C(=N/O)NC2=O)cc1	none
Cc1c(Cl)cccc1NN	none
O=C(O)c1oc2ccccc2c1CSc1ccccn1	none
O=c1ccc(Cc2ccccc2Br)n[nH]1	none
O=c1ccc2cc(S(=O)(=O)N3CCCCC3)ccc2[nH]1	none
CC(C(=O)O)N1C(=O)/C(=C/c2cccc3ccccc23)SC1=S (stereo not drawn)	none
NNC(=O)c1cc(CSc2ccc(Cl)cc2)on1	none
COC(=O)C1CCC(=O)C(C(=O)OC)C1 (stereo not drawn)	none
CCn1c2ccccc2c2cc(C=Nc3ccc(Cl)cc3)ccc21	none
COC(=O)c1sc(-c2ccc(Cl)cc2)nc1C	none
C=CCn1nnnc1SCC(=O)c1ccccc1	none
NC(=O)CCSc1nnc(SCC(=O)c2ccccc2)s1	none
CCc1cc(=O)oc2c(C)c(OC)ccc12	none
O=C1/C(=C/c2ccco2)CC(c2ccccc2)C/C1=C\c1ccco1 (stereo not drawn)	none
Cc1ccnc(NS(=O)(=O)c2ccc(NC(=O)c3ccccc3Br)cc2)n1	none
CCN1CCc2c(OCC(=O)NCc3ccco3)cccc2C1=O	none
CCn1cc(CCCC(=O)O)c2ccccc21	none
CCN1CCN(C(c2cccs2)C(C)NC(=O)Cc2ccc(OC)c(OC)c2)CC1 (stereo not drawn)	none
NC(=O)c1cc[n+](CC2=C(C(=O)O)N3C(=O)C(NC(=O)C(c4ccccc4)S(=O)(=O)[O-])C3SC2)cc1 (stereo not drawn)	VACV E9 pol inh 83
CCCc1cc(=O)[nH]c(/N=C(\N)Nc2cccc(C(F)(F)F)c2)n1	none
c1ccc(CCNc2nc3ccccc3s2)cc1	none
CCCCN1CCc2c1nc1ccc(Br)cc1c2N	VACV E9 pol inh 87
COc1ccc2c(c1)c(C#N)c1n2CCN=C1N(C)C	none
Cc1c(Sc2ccc(Cl)cc2)cnn1C(=O)Nc1cccc(C(F)(F)F)c1	VACV E9 pol inh 71
CN(CC(=O)NCc1ccccn1)S(=O)(=O)c1cc(Br)cnc1N	none
COc1ccc(CSc2ncn[nH]2)cc1	none
Cc1ccccc1CSc1nnc2c(n1)[nH]c1ccccc12	none
CN(C(=O)COC(=O)c1ccc(I)cc1)c1ccccc1	none
COC(=O)CSC1=C(C#N)C(c2cccs2)C(C(=O)Nc2ccccc2C)=C(C)N1 (stereo not drawn)	none
CN=C1c2c(C)c3cc(OC)ccc3n2CCN1C	VACV E9 pol inh 49.5
CCOc1ccc2c(c1)C1C=CCC1C(c1ccc(C(=O)OC)cc1)N2 (stereo not drawn)	none
CN1C(=O)/C(=C(/C#N)C(=O)NCc2ccc(Cl)cc2)c2ccccc21	none
O=C(O)c1cccc(-c2ccc(/C=C3/SC(=O)N(c4ccccc4)C3=O)o2)c1	none
CC1=CC2=NC(C(F)(F)F)(C(F)(F)F)N=C(C)N2C=C1	none
CCc1cc2c(cc(C(=O)NCc3ccccc3)n2C)s1	none
COC(=O)c1ccc(OCC(O)CN2CCC(Cc3ccccc3)CC2)cc1 (stereo not drawn)	none
CCc1ccc(Oc2coc3cc(OC(=O)c4ccco4)ccc3c2=O)cc1	none
O=C(Cc1nc2ccccc2[nH]1)c1cccs1	none
O=c1cc(CO)oc(CN2CCc3ccccc3C2)c1O	none
CCSc1nc2sc3c(c2c(=O)n1-c1ccc(OC)cc1)CC(C(C)C)OC3 (stereo not drawn)	none
O=C(O)COc1cccc(C(F)(F)F)c1	none
Cc1c(C(=O)O)oc2ccccc12	none
CCOC(=O)C1CCCN(C(=O)CCCC(=O)n2ncc3cc(C)ccc32)C1 (stereo not drawn)	none
CC(C)(CO)NCC(O)Cn1c2ccccc2c2ccccc21 (stereo not drawn)	VACV E9 pol inh 65
Cc1ccc(NCC(O)Cn2c3ccccc3c3ccccc32)cc1 (stereo not drawn)	none
O=C(Nc1nc2c(Cl)cccc2s1)C1CC1	none
COC(=O)[C@@]1(C)CCCC2(C)c3ccc(C(C)C)cc3CCC21 (stereo partly drawn)	none
c1ccc(-c2cc3c(N4CCc5ccccc54)ncnc3s2)cc1	none
O=C1c2ccc(O)c(O)c2C(=O)c2c(O)ccc(O)c21	none
Cc1ccc(Cl)c(NC(=O)COC(=O)c2ccncc2)c1Cl	none
Cc1ccc(N=Cc2ccc3c(c2)OCCO3)cc1C	none
CC(CBr)(NS(=O)(=O)c1ccccc1)c1ccccc1 (stereo not drawn)	VACV E9 pol inh 65
COc1cccc(-c2nn(CN3CCCC3)c(=S)n2C)c1	none
COC(=O)c1cccc(NC(N)=S)c1	none
O=C(CCc1ccccc1)Nc1nnc(SCc2ccc(F)cc2)s1	none
CCOc1ccc(N)cc1OCC	none
O=C(Oc1ccc(Cl)c2cccnc12)c1ccco1	none
COc1ccc(-c2ccc(OC)cc2C(=O)NN)cc1	none
COc1ccc(-c2nnc3sc(NC(=O)C(C)C)nn23)cc1	none
Cc1ccc(C(=O)Nc2sc(CC#N)nc2-c2ccc(C)cc2)cc1	none
C=C1c2cccc(O)c2C(O)=C2C(=O)[C@]3(O)C(O)=C(C(N)=O)C(=O)[C@@H](N(C)C)[C@@H]3[C@@H](O)[C@H]12	VACV E9 pol inh 55
CC(=O)N[C@@H](CC(C)C)C(=O)N[C@@H](CC(C)C)C(=O)N[C@H](C=O)CCCN=C(N)N	none
COc1ccc2cc1Oc1ccc(cc1)C[C@H]1c3cc(c(OC)cc3CCN1C)Oc1c(OC)c(OC)cc3c1[C@H](C2)N(C)CC3	VACV E9 pol inh 84

Compound activity (PubChem BioAssay)
